Compound activity: PubChem BioAssay, National Center for Advancing Translational Sciences (NCATS)
Compounds with a hit are over-represented: about 19% of the library has one in this group of screens.
TGFb inhibitor: blocks TGF-b signaling | 1.2% of 410,000 active | HepG2 CAGA-GFP TGF-b/SMAD3 reporter, GFP fluorescence, 18 h; TGF-beta stimulated, 500 pg/mL final | AID 588855 | Potency, µM (titrated, usually from 46.1 µM), without a hit: at the highest dose activity, negative = inhibition, actives largely listed as inhibitors; note: potency is the fitted concentration of half-maximal effect; % is set by controls: 0 for no effect and ±100 for the full control effect; nearly all actives have a fitted effect of over 65% in size
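Per well, imaged GFP fluorescence of HEPG2 CAGA-GFP cells gives the signal; cells get compound, then TGF-beta (500 pg/mL final), 18 h at 37 degrees C; %Activity versus -TGF-beta and +DMSO controls.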
TDP1 cell noCPT: qHTS for Inhibitors of human tyrosyl-DNA phosphodiesterase 1 (TDP1): qHTS in cells in absence of CPT. Potency, µM (doses to about 46.2 µM), without a hit: at the highest dose activity change, negative = growth inhibition, most hits filed as inhibitors. AID 686978, 2013. DT40 Tdp1-/- hTDP1 cells, no CPT, ATP luminescence, 48 h. 15% of 420,000 active; note: potency is the fitted concentration of half-maximal effect; % is set by controls: 0 for no effect and ±100 for the full control effect; nearly all actives have a fitted effect of over 55% in size
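Cells were dispensed at 400 per well, compounds added by pin tool, plates incubated ≥48 hr at 37 °C, then CellTiter-Glo added for 30 min at room temperature before luminescence reading. Line: DT40 Tdp1-/- complemented with hTDP1; camptothecin omitted.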
TDP1 cell CPT: growth inhibition of DT40 Tdp1-/-;hTDP1 cells with camptothecin (screen for TDP1 inhibitors); chicken DT40 Tdp1-/-;hTDP1 cells + 20 nM CPT, ATP luminescence, 48 h; Potency, µM (doses to about 46.2 µM), for the others: top-dose activity change, negative = growth inhibition, usual class: inhibitors; 12% of 420,000 active; note: potency is the fitted concentration of half-maximal effect; % is set by controls: 0 for no effect and ±100 for the full control effect; nearly all actives have a fitted effect of over 55% in size
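Chicken DT40 Tdp1-/- cells stably complemented with human TDP1 were seeded at 400 cells/well in medium containing 20 nM camptothecin, exposed to pin-transferred compounds, and grown at 37 °C for at least 48 hr. Viability was read as ATP luminescence.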
HepG2 viability: HepG2 cytotoxicity, counter-screen for TGF-b inhibitors; Potency, µM (titrated, usually from 46.1 µM), inactives show top-dose activity change, negative = cytotoxicity, most hits filed as cytotoxic; 0.76% of 410,000 active; HepG2 CAGA-GFP viability, ATP luminescence, 18 h; note: potency is the fitted concentration of half-maximal effect
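CellTiter-Glo luminescence gave cytotoxicity after 18 hours at 37 degrees C. The cells were HepG2 CAGA-GFP in 1% FBS DMEM, stimulated with 500 pg/mL TGF-beta after compound addition. %Activity was normalised to no-cell wells (complete cell-killing) and DMSO (no toxicity), and curves were fitted and classified.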
IL-1B inflam inh: inflammasome signaling inhibition, IL-1 beta readout. THP-1 LPS/ATP IL-1B secretion, AlphaLISA, 16 h; stronger effect = lower value. AID 743279. 4.7% of 360,000 active. activity change, % at 57.5 µM; in the data active = activity change below about -50%; inconclusive = mostly about -30% to -49%; note: % is set by controls: 0 for no effect and ±100 for the full control effect
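THP-1 cells pretreated 1 hr with compounds (up to 57.5 uM final), then stimulated with LPS (250 ng/mL final) plus ATP (1.25 mM final); secreted IL-1B measured by AlphaLISA after 16 hr, decreased signal indicating inhibition.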
ASM inhibitor: human S-ASM enzyme inhibition; P17405; placental ASM, HMU-PC fluorogenic substrate, 60 min; Potency, µM (top dose mostly 57.5 µM), for the others: top-dose activity change, negative = inhibition, usual class: inhibitors; 0.006% of 340,000 active; note: potency is the fitted concentration of half-maximal effect
Target sequence (P17405 47-631 limits assumed): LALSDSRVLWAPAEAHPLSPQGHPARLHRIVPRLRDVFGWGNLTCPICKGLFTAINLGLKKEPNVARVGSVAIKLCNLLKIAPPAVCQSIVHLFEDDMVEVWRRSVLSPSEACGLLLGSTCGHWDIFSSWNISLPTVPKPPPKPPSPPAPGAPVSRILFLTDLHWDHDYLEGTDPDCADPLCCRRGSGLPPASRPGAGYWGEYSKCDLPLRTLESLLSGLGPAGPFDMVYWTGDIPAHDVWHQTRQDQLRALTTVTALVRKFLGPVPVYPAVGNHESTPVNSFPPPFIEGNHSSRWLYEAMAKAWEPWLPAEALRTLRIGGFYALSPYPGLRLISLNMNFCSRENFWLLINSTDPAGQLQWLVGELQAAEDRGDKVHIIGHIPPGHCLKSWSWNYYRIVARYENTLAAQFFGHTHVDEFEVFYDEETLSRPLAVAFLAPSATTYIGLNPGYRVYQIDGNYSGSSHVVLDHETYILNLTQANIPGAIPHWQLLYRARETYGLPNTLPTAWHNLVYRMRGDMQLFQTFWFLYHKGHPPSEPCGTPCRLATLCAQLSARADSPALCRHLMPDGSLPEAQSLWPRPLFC
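Steps: dispense placental human ASM, pin compound, wait 10 min at room temperature, add HMU-PC0 substrate at 9 uM final, incubate 60 min at 37 °C, add stop solution raising pH to 10, read fluorescence.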
The depositor's hits bear a star; ? = inconclusive; . = not tested or not shown. Unless noted, calls come from the whole dose curve; as a rule, active = well fitted curve in the direction sought with a large enough effect; inconclusive = small, poorly fitted or top-dose-only effect, or another doubt; inactive = no such curve, though single readings can be large; an effect the other way counts as inactive or inconclusive.

SMILES	TGFb inhibitor	TDP1 cell noCPT	TDP1 cell CPT	HepG2 viability	IL-1B inflam inh	ASM inhibitor
CC1CCCCC1NC(=O)C1CCN(S(=O)(=O)c2cccc3nonc23)CC1 (configuration not stated)	18%	?	10%	-2%	10	-2%
Cn1nnnc1SCCNCc1ccccc1OCc1ccc(Cl)cc1	?	16µM*	?	-37%	-89*	1%
CNC[C@H](CC1CCCCC1)NC[C@H](Cc1ccccc1)NCCC12CC3CC(CC(C3)C1)C2	?	13µM*	7.3µM*	13µM*	-100*	5%
CCC(c1nnnn1Cc1ccco1)N(Cc1cc2cc(C)cc(C)c2[nH]c1=O)CC1CCCO1 (configuration not stated)	37%	18µM*	15µM*	2%	-24	4%
Cc1ccc(NC(=S)N(CCN(C)C)C(C)c2ccco2)c(C)c1 (configuration not stated)	-27%	?	?	-16%	-14	1%
CN(C)C(=O)N1CCC(C(=O)N2CCCC(C(=O)c3ccc(C(C)(C)C)cc3)C2)CC1 (configuration not stated)	?	16µM*	?	-24%	-5	-1%
CC(C)N1CCN(c2ccc(OC[C@H]3CO[C@](Cn4cncn4)(c4ccc(Cl)cc4Cl)O3)cc2)CC1	?	?	?	13µM*	-24	-5%
COc1cc(OC)c(NC(=O)C2CCN(C(=O)c3sc4nc[nH]c(=O)c4c3C)CC2)cc1Cl	3%	-23%	-13%	-11%	.	.
O=C(CCc1ccccc1)NCC(c1ccco1)N1CCc2ccccc21 (configuration not stated)	?	4.1µM*	4.6µM*	-2%	-7	-1%
Cc1cc(C(=O)Nc2ncc(C)s2)c2ccccc2n1	11%	-4%	-9%	3%	9	1%
C=CCn1c(SCC(=O)c2[nH]c(C)c(C(C)=O)c2C)nnc1-c1ccncc1	0%	26µM*	?	10%	15	2%
CN(CC(=O)Nc1cccc(F)c1)C(=O)c1cc(-c2ccco2)nc2ccccc12	16%	?	?	-14%	-10	.
CCCN1CNc2c(c(=O)[nH]c(=S)n2CCCc2ccccc2)C1	.	13µM*	?	.	.	.
O=C(NCCc1ccccc1)c1ccc(CSc2nc3ccncc3n2Cc2ccc(F)cc2)cc1	?	16µM*	?	-28%	.	.
CCOC(=O)n1c(=O)n(Cc2ccc(OC)cc2)c2ccccc21	-31%	16µM*	?	-1%	19	2%
CN(C(=O)c1ccc(NC(=O)Cc2ccc(NC(=O)C3CCN(C(=O)C4CCCCC4)CC3)cc2)cc1)C1CC1	2%	?	?	10%	-61*	-2%
O=C(CCCN1CCOCC1)c1ccc2c(c1)OCCO2	-1%	-11%	-29%	-5%	4	3%
CCOC(=O)C1(Cc2cccc(Cl)c2)CCCN(C(=O)c2ccco2)C1 (configuration not stated)	-24%	?	?	-20%	9	-1%
Clc1ccc(-c2noc3ncnc(NCCCN4CCN(c5ccccc5)CC4)c23)cc1	?	?	?	-39%	.	.
Cc1ccc2sc(N3CCN(C(=O)CCS(=O)(=O)c4ccc(Cl)cc4)CC3)nc2c1C	0%	2.3µM*	4.1µM*	2%	.	.
Cc1cc2nc(C3CCN(Cc4nnnn4Cc4cccs4)CC3)[nH]c2cc1C	-5%	6.3µM*	3.5µM*	-15%	-14	-1%
CCc1ccccc1NC(=O)c1cc(S(=O)(=O)NCCc2ccc(OC)c(OC)c2)ccc1F	?	16µM*	21µM*	0%	.	.
Cc1ccc(C)c(NC(=S)N2CCC(NC(=O)C3CCCCC3)CC2)c1	?	-9%	3%	-27%	6	3%
Nc1cccc(-c2cn3cccnc3n2)c1	2%	?	21µM*	15%	6	5%
CC(C)CN(C(=O)C(C)N1C(=O)c2ccccc2C1=O)c1c(N)n(Cc2ccccc2)c(=O)[nH]c1=O (configuration not stated)	1%	-6%	-2%	-2%	8	3%
SMILES	TGFb inhibitor	TDP1 cell noCPT	TDP1 cell CPT	HepG2 viability	IL-1B inflam inh	ASM inhibitor
COc1cc2cnc(-c3ccsc3)c(-c3ccc(F)cc3)c2cc1OC	-48%	?	?	-1%	-14	-21%
O=C(CN1CCN(S(=O)(=O)c2ccccc2Cl)CC1)NCC1(N2CCOCC2)CCCCC1	-1%	?	?	-14%	-20	0%
CC/C(=N\NC(=S)Nc1cccc(C)c1)c1ccccc1	-5%	5.2µM*	13µM*	-9%	-4	-3%
CN(C)C(=O)c1ccc(N=Nc2c(O)c3ccccc3[nH]c2=O)cc1	15%	21µM*	21µM*	11µM*	-22	-2%
CCOC(=O)N1CCC(NC(=S)Nc2ccc3nc(N4CCN(CC)CC4)cc(C)c3c2)CC1	-22%	?	?	-23%	-1	120%
CN1CC[C@@H]2C(=O)N3CCc4ccc(-c5ccc6c(c5)OCO6)cc4[C@@H]3C[C@@H]21	-31%	?	18µM*	-16%	-16	11%
COc1ccc(NS(=O)(=O)c2cc(NC(=O)c3ccc(=O)[nH]n3)ccc2C)cc1	-1%	18µM*	18µM*	4%	47	-7%
CN(C)C1(CNC(=O)COc2ccc(C(C)(C)C)cc2)CCCCC1	7%	?	?	-25%	.	.
N#C/C(=C\c1cc([N+](=O)[O-])ccc1Cl)C(N)=O	6%	2.9µM*	2.6µM*	1%	-89*	1%
COc1ccc(CCNC(=O)CCSc2nc(-c3ccco3)cc(C(F)(F)F)n2)cc1OC	-8%	16µM*	15µM*	3%	?	1%
O[C@@H]1CN(CC2CCCCC2)[C@@H](c2ccc(Cl)cc2)C[C@H]1n1cc(C2CC2)nn1	3%	23µM*	?	-28%	-51*	.
Cc1ccc(CNC(=O)C2CCCN(S(=O)(=O)c3ccc4c(ccn4C)c3)C2)cc1 (configuration not stated)	1%	-6%	-11%	0%	.	.
Cc1ccc2c(CN3CCCCC3)cc(=O)oc2c1	0%	-2%	-9%	-2%	3	3%
C=CCNC(=O)c1sc(-c2ccccc2)nc1C	0%	-2%	1%	-15%	7	3%
